Measured values from PubChem BioAssay (EPA / NIEHS).
Inconclusive results are not listed. Activity calls are given as the source filed them. How the source made its calls, unless noted: active means hit-call score of the fitted dose curve at least 0.9, where 1 is the maximum; inactive means score below 0.9.

What was measured:
[1] = ATG_Sox_CIS: Attagene CIS-FACTORIAL HepG2 Assay for human SRY-box transcription factor (SOX) (AID 2282960); conditions: HepG2 Attagene cis-factorial SOX reporter, mRNA; actives raise or lower the signal
Outline: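 Using transiently transfected HepG2 cells, reporter transcription driven by cis elements was assessed 24 h after dosing. Signal was fluorescence of capillary-separated RT-PCR products, with DMSO defining baseline activity.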

[2] = target: Transcription factor Sp1 (Homo sapiens) (UniProt P08047); assay: ATG_Sp1_CIS: Attagene CIS-FACTORIAL HepG2 Assay for human Specificity Protein 1 (Sp1) (AID 2282961); conditions: HepG2 Sp1 cis-reporter transcription, actives raise or lower the signal
Sequence of Transcription factor Sp1 (Homo sapiens) (P08047 whole entry, looked up): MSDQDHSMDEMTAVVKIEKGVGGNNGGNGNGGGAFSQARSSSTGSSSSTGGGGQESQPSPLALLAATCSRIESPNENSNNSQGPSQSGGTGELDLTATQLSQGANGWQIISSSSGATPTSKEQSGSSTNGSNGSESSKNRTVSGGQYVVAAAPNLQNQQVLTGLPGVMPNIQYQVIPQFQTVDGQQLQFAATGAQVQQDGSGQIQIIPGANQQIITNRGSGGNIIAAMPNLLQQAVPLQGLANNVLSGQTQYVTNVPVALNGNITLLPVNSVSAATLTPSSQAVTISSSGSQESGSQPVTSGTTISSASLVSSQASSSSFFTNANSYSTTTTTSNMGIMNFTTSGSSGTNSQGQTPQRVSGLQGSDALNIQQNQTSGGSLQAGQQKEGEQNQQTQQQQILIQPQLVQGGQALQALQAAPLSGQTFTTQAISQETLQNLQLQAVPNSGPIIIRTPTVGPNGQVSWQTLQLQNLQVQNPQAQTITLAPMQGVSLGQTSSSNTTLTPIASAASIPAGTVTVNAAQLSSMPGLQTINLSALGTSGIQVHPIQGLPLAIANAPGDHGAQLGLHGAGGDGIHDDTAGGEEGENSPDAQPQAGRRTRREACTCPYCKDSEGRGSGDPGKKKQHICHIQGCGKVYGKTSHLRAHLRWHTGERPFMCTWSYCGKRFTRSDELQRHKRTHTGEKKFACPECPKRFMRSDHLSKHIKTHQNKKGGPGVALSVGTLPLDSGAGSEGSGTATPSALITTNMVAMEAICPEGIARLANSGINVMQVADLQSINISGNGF
Outline: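 After transient transfection of HepG2 cells with cis-promoter reporter units and 24 h chemical treatment, reporter transcripts were quantified by RT-PCR and capillary electrophoresis fluorescence. Gain- and loss-of-signal fitted against DMSO.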

[3] = ATG_SREBP_CIS: Attagene CIS-FACTORIAL HepG2 Assay for human Sterol Regulatory Element Binding (SREBP) (AID 2282962); conditions: HepG2 Attagene cis-factorial SREBP reporter, mRNA; actives raise or lower the signal
Outline: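 Values derive from bidirectional curve fitting with DMSO as baseline. The underlying measurement is reporter mRNA from cis-element-regulated units in transiently transfected HepG2, quantified by RT-PCR and capillary electrophoresis after 24 h exposure.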

[4] = target: Signal transducer and activator of transcription 3 (Homo sapiens) (UniProt P40763); assay: ATG_STAT3_CIS: Attagene CIS-FACTORIAL HepG2 Assay for human Signal Transducer and Activator of Transcription 3 (STAT3) (AID 2282963); conditions: HepG2, Attagene cis-factorial STAT3 reporter transcription; actives raise or lower the signal
Sequence of Signal transducer and activator of transcription 3 (Homo sapiens) (P40763 whole entry, looked up): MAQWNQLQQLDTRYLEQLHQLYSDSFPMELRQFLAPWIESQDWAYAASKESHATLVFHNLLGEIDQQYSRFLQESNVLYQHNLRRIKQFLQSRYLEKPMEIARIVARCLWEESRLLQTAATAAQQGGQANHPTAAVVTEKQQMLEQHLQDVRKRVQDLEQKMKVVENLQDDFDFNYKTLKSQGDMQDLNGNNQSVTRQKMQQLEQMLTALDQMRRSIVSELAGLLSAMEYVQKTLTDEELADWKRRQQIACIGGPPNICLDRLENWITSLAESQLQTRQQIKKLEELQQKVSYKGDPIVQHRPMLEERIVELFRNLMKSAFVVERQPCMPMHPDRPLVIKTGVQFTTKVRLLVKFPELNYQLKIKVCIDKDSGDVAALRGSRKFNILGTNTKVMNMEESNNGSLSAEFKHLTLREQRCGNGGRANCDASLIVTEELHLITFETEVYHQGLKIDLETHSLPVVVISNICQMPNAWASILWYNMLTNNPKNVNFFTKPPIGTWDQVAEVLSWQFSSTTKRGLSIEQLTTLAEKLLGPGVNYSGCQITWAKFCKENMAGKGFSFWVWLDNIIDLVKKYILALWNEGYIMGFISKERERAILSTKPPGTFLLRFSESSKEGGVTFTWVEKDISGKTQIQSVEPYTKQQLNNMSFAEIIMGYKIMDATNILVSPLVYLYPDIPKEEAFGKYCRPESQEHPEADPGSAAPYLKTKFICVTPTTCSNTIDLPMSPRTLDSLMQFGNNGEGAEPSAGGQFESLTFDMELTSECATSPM
Outline: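 HepG2, MRTU-transfected, 24 h dosing. RNA → RT → PCR → FAM label → HpaI → CE. Bidirectional fit vs DMSO.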

[5] = ATG_TA_CIS: Attagene CIS-FACTORIAL HepG2 Assay for human TA Basal Promoter (AID 2282964); conditions: HepG2 Attagene CIS-factorial TA basal promoter reporter; actives raise or lower the signal
Outline: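 Fluorescence from labelled RT-PCR reporter fragments, separated by capillary electrophoresis, gives the signal. Cells: HepG2 transiently carrying multiple reporter units, 24 h chemical dosing. Gain or loss relative to DMSO.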

[6] = ATG_TCF_b_cat_CIS: Attagene CIS-FACTORIAL HepG2 Assay for human T-Cell-Factor with beta-catenin (TCF/b-cat) (AID 2282965); conditions: HepG2 TCF/beta-catenin cis-reporter transcription, actives raise or lower the signal
Outline: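 HepG2 cells transiently transfected with multiple cis-promoter-regulated reporter transcription units, so endogenous transcription factor activity is measured. Reporter mRNA read 24 hours after dosing by RT-PCR, fluorescent labelling and capillary electrophoresis; bidirectional fitting against DMSO.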

[7] = ATG_TAL_CIS: Attagene CIS-FACTORIAL HepG2 Assay for human TAL Basal Promoter (AID 2282966); conditions: HepG2 Attagene cis-factorial TAL promoter reporter; actives raise or lower the signal;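 further: background control endpoint measuring basal TAL promoter reporter mRNA not a specific factor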
Outline: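 Basal-promoter background-control endpoint from a multiplexed HepG2 reporter panel. Cells were exposed 24 h, then reporter mRNA was read by RT-PCR/CE fluorescence and fitted in both directions relative to DMSO.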

[8] = ATG_TGFb_CIS: Attagene CIS-FACTORIAL HepG2 Assay for human Transforming Growth Factor (TGF) (AID 2282967); conditions: HepG2 Attagene CIS TGFb reporter, mRNA transcription; actives raise or lower the signal
Outline: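 Bidirectional fitting relative to DMSO gave the endpoint. Underlying data: reporter mRNA from HepG2 cells carrying transiently transfected cis-regulated reporter constructs, harvested 24 h after dosing and analyzed by RT-PCR and capillary electrophoresis.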

[9] = ATG_M_19_TRANS: Attagene TRANS-FACTORIAL HepG2 Assay for M19 Transcription Factor (Internal Marker) (AID 2282974; active means hit-call score of the fitted dose curve at least 0.9, where 1 is the maximum); conditions: HepG2 Attagene TRANS-FACTORIAL M19 internal marker reporter
Outline: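 Gain-of-signal in reporter mRNA, relative to DMSO, was scored from capillary electrophoresis fluorescence. HepG2 cells carried transiently transfected multiple reporter transcription units and were incubated with test chemicals for 24 h.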

[10] = ATG_GAL4_TRANS: Attagene TRANS-FACTORIAL HepG2 Assay for GAL4 (Internal Marker) (AID 2282976; active means hit-call score of the fitted dose curve at least 0.9, where 1 is the maximum); conditions: HepG2 Attagene TRANS GAL4 internal marker reporter
Outline: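 Background-control readout: GAL4-UAS reporter transcript in transiently transfected HepG2 cells after 24 h compound exposure. Measured by RT-PCR, 6-FAM primer extension, HpaI digest and capillary electrophoresis; gain-of-signal fit versus DMSO.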

[11] = target: Estrogen receptor (Homo sapiens) (UniProt P03372); assay: ATG_ERa_TRANS: Attagene TRANS-FACTORIAL HepG2 Assay for human Estrogen Receptor alpha (ERa) (AID 2282970; active means hit-call score of the fitted dose curve at least 0.9, where 1 is the maximum); conditions: HepG2 Attagene TRANS ERa GAL4 reporter, mRNA
Sequence of Estrogen receptor (Homo sapiens) (P03372 whole entry, looked up, the tested form may be a part): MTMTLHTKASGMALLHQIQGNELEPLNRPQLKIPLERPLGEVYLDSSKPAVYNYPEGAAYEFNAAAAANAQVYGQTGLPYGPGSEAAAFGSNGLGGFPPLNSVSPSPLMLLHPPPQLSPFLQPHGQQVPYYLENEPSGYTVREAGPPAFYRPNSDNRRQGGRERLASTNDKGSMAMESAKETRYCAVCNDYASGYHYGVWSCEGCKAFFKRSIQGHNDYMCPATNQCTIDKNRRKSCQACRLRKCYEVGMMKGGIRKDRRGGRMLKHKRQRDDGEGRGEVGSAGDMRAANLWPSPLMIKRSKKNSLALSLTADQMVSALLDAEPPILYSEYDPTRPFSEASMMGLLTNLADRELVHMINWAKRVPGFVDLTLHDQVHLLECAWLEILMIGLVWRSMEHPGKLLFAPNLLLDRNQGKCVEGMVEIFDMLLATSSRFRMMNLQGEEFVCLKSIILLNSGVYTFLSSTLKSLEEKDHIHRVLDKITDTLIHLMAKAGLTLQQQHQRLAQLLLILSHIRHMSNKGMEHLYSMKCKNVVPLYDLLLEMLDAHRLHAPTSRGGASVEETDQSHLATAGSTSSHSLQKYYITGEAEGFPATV
Outline: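 Gal4-fusion ERa transactivation, measured as reporter transcript level in transiently transfected HepG2 cells. Exposure 24 h; RT-PCR plus capillary electrophoresis with fluorescence detection.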

[12] = target: Estrogen-related receptor gamma (Homo sapiens) (UniProt P62508); assay: ATG_ERRg_TRANS: Attagene TRANS-FACTORIAL HepG2 Assay for human Estrogen-Related Receptor gamma (ERRg) (AID 2282977; active means hit-call score of the fitted dose curve at least 0.9, where 1 is the maximum;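 further: hits increase reporter signal over DMSO so potencies reflect activators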); conditions: HepG2 Attagene TRANS reporter, ERRg transactivation
Sequence of Estrogen-related receptor gamma (Homo sapiens) (P62508 whole entry, looked up, the tested form may be a part): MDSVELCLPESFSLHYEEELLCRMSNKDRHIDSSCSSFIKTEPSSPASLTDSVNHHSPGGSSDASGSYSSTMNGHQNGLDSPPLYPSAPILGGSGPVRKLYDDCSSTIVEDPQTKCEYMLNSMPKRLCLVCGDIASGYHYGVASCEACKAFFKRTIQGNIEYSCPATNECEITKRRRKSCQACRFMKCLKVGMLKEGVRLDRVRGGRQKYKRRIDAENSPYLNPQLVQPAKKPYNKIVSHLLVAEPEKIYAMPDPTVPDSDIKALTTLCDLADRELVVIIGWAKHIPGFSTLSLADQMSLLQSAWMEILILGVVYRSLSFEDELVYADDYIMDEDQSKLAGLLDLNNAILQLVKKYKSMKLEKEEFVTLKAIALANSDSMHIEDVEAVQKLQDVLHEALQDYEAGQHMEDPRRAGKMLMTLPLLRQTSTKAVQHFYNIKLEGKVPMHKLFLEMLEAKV
Outline: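 Induction of reporter transcripts through a chimeric NR-Gal4 protein is quantified in transfected human HepG2 liver cells after 24 h chemical exposure, using RT-PCR with capillary electrophoresis detection and DMSO as baseline.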

[13] = ATG_VDRE_CIS: Attagene CIS-FACTORIAL HepG2 Assay for human Vitamin D Receptor Element (VDRE) (AID 2282968); conditions: HepG2 VDRE cis-reporter transcription, actives raise or lower the signal
Outline: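 Steps: transfect HepG2 with multiple reporter transcription units; dose chemicals 24 h; isolate RNA; RT-PCR; label with 6-FAM primer extension; HpaI digest; capillary electrophoresis. Curves fitted both directions against DMSO.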

[14] = target: Nuclear receptor subfamily 1 group I member 3 (Homo sapiens) (UniProt Q14994); assay: ATG_CAR_TRANS: Attagene TRANS-FACTORIAL HepG2 Assay for human Constitutive Androstane Receptor (CAR) (AID 2282969; active means hit-call score of the fitted dose curve at least 0.9, where 1 is the maximum;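 further: activators raise reporter mRNA above DMSO so AC50 marks induction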); conditions: HepG2 Attagene TRANS-FACTORIAL CAR reporter
Sequence of Nuclear receptor subfamily 1 group I member 3 (Homo sapiens) (Q14994 whole entry, looked up, the tested form may be a part): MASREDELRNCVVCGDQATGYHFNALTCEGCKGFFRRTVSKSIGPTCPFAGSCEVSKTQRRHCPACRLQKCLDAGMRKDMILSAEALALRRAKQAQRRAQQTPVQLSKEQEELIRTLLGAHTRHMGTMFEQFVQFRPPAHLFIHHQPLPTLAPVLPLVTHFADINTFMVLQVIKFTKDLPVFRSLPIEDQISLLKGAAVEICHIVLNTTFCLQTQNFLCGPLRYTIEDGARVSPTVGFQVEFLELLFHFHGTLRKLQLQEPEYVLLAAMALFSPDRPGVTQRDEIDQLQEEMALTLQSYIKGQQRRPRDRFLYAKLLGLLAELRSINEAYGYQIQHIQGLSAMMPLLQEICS
Outline: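 Steps: transient transfection of HepG2 with multiple GAL4-UAS reporter units; 24 h compound incubation; RNA isolation, RT-PCR, 6-FAM primer extension, HpaI digest; capillary electrophoresis. Gain-of-signal relative to DMSO negative control.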

[15] = target: X-box-binding protein 1 (Homo sapiens) (UniProt P17861); assay: ATG_Xbp1_CIS: Attagene CIS-FACTORIAL HepG2 Assay for human X-box Binding Protein 1 (XBP1) (AID 2282972); conditions: HepG2 XBP1 cis-element reporter, Attagene multiplex; actives raise or lower the signal
Sequence of X-box-binding protein 1 (Homo sapiens) (P17861 whole entry, looked up): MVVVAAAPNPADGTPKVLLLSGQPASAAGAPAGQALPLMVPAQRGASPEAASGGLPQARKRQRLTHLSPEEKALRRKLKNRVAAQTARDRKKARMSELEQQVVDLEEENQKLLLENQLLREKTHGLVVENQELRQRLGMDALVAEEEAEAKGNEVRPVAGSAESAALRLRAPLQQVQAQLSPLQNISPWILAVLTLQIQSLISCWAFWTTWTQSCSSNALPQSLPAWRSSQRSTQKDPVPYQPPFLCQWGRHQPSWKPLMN
Outline: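 Human hepatoma HepG2, cis-element reporter system, 24 h treatment; mRNA quantified by RT-PCR/CE fluorescence; fit relative to DMSO.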

[16] = target: Oxysterols receptor LXR-alpha (Homo sapiens) (UniProt Q13133); assay: ATG_LXRa_TRANS: Attagene TRANS-FACTORIAL HepG2 Assay for human Liver X Receptor alpha (LXRa) (AID 2282980; active means hit-call score of the fitted dose curve at least 0.9, where 1 is the maximum); conditions: HepG2 Attagene TRANS reporter, LXRa transactivation
Sequence of Oxysterols receptor LXR-alpha (Homo sapiens) (Q13133 whole entry, looked up, the tested form may be a part): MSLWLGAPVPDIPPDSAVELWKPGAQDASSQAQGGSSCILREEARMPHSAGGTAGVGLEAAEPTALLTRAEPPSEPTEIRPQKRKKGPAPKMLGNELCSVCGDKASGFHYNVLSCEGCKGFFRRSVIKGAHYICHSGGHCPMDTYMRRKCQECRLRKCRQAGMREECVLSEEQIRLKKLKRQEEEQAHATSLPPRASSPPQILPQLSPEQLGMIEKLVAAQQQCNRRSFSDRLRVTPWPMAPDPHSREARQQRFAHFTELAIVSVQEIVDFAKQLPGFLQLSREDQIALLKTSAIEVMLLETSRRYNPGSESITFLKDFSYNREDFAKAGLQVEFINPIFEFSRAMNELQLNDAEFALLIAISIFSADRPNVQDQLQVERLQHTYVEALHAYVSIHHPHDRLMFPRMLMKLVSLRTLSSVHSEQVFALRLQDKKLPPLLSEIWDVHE
Outline: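 HepG2 cells transiently transfected with GAL4-UAS reporter units for chimeric NR-Gal4 proteins, exposed to chemicals for 24 h. Reporter mRNA quantified by RT-PCR and capillary electrophoresis; gain of signal fitted relative to DMSO.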

[17] = target: Glucocorticoid receptor (Homo sapiens) (UniProt P04150); assay: ATG_GR_TRANS: Attagene TRANS-FACTORIAL HepG2 Assay for human Glucocorticoid Receptor (GR) (AID 2282978; active means hit-call score of the fitted dose curve at least 0.9, where 1 is the maximum;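 further: activators score as hits since higher reporter transcript over DMSO is fitted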); conditions: HepG2 Attagene TRANS GR reporter, mRNA transcription
Sequence of Glucocorticoid receptor (Homo sapiens) (P04150 whole entry, looked up, the tested form may be a part): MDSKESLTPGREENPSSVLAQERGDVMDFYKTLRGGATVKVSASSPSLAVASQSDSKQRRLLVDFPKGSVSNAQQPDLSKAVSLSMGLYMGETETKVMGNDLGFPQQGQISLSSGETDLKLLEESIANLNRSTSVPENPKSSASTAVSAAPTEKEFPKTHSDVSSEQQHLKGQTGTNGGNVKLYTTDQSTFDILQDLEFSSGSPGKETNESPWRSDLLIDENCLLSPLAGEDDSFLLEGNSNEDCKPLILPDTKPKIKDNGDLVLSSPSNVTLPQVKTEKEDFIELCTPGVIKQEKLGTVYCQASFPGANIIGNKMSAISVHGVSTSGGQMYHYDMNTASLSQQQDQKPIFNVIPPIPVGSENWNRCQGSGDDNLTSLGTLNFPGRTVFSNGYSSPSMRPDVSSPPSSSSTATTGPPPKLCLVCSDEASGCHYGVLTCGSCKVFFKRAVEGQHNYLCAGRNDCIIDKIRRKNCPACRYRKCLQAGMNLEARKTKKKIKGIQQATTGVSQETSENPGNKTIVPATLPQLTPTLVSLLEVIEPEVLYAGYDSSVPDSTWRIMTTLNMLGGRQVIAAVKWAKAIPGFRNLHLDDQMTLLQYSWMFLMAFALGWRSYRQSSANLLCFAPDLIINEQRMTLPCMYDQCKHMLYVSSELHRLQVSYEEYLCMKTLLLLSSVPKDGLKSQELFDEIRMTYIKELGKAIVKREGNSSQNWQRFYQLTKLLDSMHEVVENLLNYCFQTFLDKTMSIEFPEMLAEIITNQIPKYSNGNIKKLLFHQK
Outline: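 HepG2 transient transfection, multiple reporter units, GAL4-UAS under NR-GAL4 chimera control. 24 h treatment. Reporter mRNA by RT-PCR/CE fluorescence, DMSO as negative control.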

[18] = target: Steroid hormone receptor ERR1 (Homo sapiens) (UniProt P11474); assay: ATG_ERRa_TRANS: Attagene TRANS-FACTORIAL HepG2 Assay for human Estrogen-Related Receptor alpha (ERRa) (AID 2282971; active means hit-call score of the fitted dose curve at least 0.9, where 1 is the maximum); conditions: HepG2 Attagene TRANS reporter, ERRa transactivation
Sequence of Steroid hormone receptor ERR1 (Homo sapiens) (P11474 whole entry, looked up, the tested form may be a part): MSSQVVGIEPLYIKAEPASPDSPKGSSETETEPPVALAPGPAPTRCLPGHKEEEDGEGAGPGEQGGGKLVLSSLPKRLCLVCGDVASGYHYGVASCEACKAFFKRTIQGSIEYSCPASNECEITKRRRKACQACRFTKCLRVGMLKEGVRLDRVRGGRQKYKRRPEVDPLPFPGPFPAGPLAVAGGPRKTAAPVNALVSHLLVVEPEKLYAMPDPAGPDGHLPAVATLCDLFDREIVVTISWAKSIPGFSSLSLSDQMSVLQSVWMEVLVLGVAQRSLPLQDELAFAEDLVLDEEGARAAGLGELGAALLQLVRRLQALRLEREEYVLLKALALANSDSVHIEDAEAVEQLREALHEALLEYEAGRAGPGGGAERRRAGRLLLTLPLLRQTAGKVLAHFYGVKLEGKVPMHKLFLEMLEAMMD
Outline: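 HepG2 cells transiently transfected with GAL4-UAS reporter units and chimeric NR-Gal4 constructs; after 24 hour compound incubation, reporter mRNA quantified by RT-PCR, fluorescent labelling and capillary electrophoresis, gain of signal versus DMSO.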

[19] = target: Bile acid receptor (Homo sapiens) (UniProt Q96RI1); assay: ATG_FXR_TRANS: Attagene TRANS-FACTORIAL HepG2 Assay for Farnesoid X Receptor (FXR) (AID 2282979; active means hit-call score of the fitted dose curve at least 0.9, where 1 is the maximum;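 further: hits raise reporter mRNA above DMSO so AC50 marks FXR activation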); conditions: HepG2 Attagene TRANS FXR-GAL4 reporter transcription
Outline: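 HepG2 cells were transiently transfected with GAL4-UAS reporters driven by chimeric NR-Gal4 proteins and dosed for 24 h. Reporter mRNA was quantified by RT-PCR, fluorescent labelling, HpaI digestion and capillary electrophoresis, with gain of signal scored versus DMSO.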

Measured: AC50

Oc1cc(Cl)c(Cl)cc1Cl
active: [2] 58.2 µM | [3] 136 µM
inactive: [1] | [4] | [5] | [6] | [7] | [8] | [9] | [10]

CCCCN(CCCC)C(=S)S
inactive: [2] | [4] | [5] | [7] | [8] | [11] | [12]
active: [1] 50.1 µM | [3] 128 µM

NC(=O)CCl
not listed: [6] | [9] | [10] | [12] | [17] | [18] | [19]
inactive: all other assays above

CCCCCCCCCCBr
active: [11] 33.3 µM
not listed: [6] | [10] | [14] | [18] | [19]
inactive: all other assays above

c1ccc2c(c1)Oc1ccccc1O2
inactive: [1] | [2] | [3] | [4] | [5] | [7] | [8] | [13] | [14] | [15]

CCOc1cc(C=O)ccc1O
not listed: [5] | [11] | [12] | [17] | [18] | [19]
inactive: all other assays above

O=c1[nH]c(=O)n(Cl)c(=O)n1Cl
not listed: [11] | [13] | [14] | [19]
inactive: all other assays above

NNCCO
not listed: [6] | [10] | [11] | [14] | [16] | [17] | [18]
inactive: all other assays above

O=C(NC(=O)c1c(F)cccc1F)Nc1cc(Cl)c(OC(F)(F)C(F)C(F)(F)F)cc1Cl (stereo not drawn)
not listed: [6] | [9] | [10] | [12] | [14] | [17] | [18] | [19]
inactive: all other assays above

CCNc1nc(NCC)nc(SC)n1
not listed: [5] | [9] | [10] | [12] | [16] | [18] | [19]
inactive: all other assays above

CCCCOC(=O)COC(=O)c1ccccc1C(=O)OCCCC
not listed: [6] | [12] | [13] | [16] | [19]
inactive: all other assays above

CCCSP(=S)(OCC)Oc1ccc(Cl)cc1Cl (stereo not drawn)
active: [8] 137 µM | [11] 2.91 µM
not listed: [5] | [9] | [10] | [12] | [19]
inactive: all other assays above

OC(c1ccc(Cl)cc1)(c1ccc(Cl)cc1)c1cccnc1
not listed: [12] | [13] | [14] | [15] | [16] | [17] | [18]
inactive: all other assays above
